MITF TRPM1 inh: inhibitors of MITF-dependent TRPM1 promoter reporter, primary screen, cell-based, SK-MEL-5, single point, luciferase; SK-MEL-5 TRPM1 promoter luciferase, 24 h; inhibition, % at 12.5 µM; 330,000 compounds, 0.83% hits;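 active means mean inhibition across replicates of 60% or more, whatever share of single replicates reaches that level; inconclusive means some that reach 60%, reason not given; inactive means mean inhibition across replicates below 60%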
Shn3 inh set2: reduction of Shn3 3'UTR firefly luciferase signal, primary screen, Schnurri-3 inhibitor project, cell-based, Clone20 osteoblasts, set 2; Clone20 osteoblast Shn3 3'UTR firefly luciferase, 24 h; inhibition, % at 12.5 µM; 360,000 compounds, 0.52% hits; AID 588674, 2011;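 active means mean inhibition of at least 75% with every replicate also reaching 75%; inconclusive means mean inhibition at least 75% but some replicate below; inactive means mean inhibition below 75%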;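 further: 0% = median of neutral control wells and 100% = pilot-screen positive control compound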
PAX8 inh HTS: inhibitors of PAX8-driven TPO luciferase reporter, primary screen, RMG-I cells, single concentration | AID 652154, 2013 | SteadyGlo, 24 h | 360,000 compounds, 1.2% hits | inhibition, % at 12.6 µM;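 active means mean replicate inhibition at least 60% with every replicate also reaching 60%; inconclusive means only one of the two criteria is met; inactive means mean below 60% and not all replicates reaching 60%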;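 further: luciferase light reporting Pax8 driven TPO promoter activity; plate controls were median of neutral control wells for no effect and mitoxantrone controls for full effect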
EWS-Fli block: EWS/Fli-driven NR0B1 reporter inhibitors, primary screen, A673 cells, NR0B1 luciferase, luminescence, MLPCN library; viability-normalised; 350,000 compounds, 0.67% hits; inhibition, % at 12.6 µM;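 active means mean inhibition of at least 50% after viability correction, with every replicate also passing that limit; inconclusive means mean reaches 50% but only one of two replicates passes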;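 further: firefly luciferase signal divided by Alamar Blue viability fluorescence both relative to DMSO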
Peg3 promoter: Peg3 promoter-driven luciferase inhibitors, primary screen, cell-based, HeLa, luciferase luminescence; HeLa PEG-Prom luciferase reporter, overnight; inhibition, % at 20 µM; 360,000 compounds, 1.7% hits; AID 588405, 2011;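 active means inhibition of at least 50% at 20 µM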
ABHD5 PLIN5 PPI: ABHD5-PLIN5 interaction inhibitors, primary screen, cell lysate, split luciferase complementation, luminescence | Split G. princeps luciferase complementation, 4 h | 360,000 compounds, 0.78% hits | inhibition, % at 4 µM | AID 602281, 2012 | Perilipin-5 (Homo sapiens) + 1-acylglycerol-3-phosphate O-acyltransferase ABHD5 (Homo …;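 active means inhibition above the mean inhibition across every tested compound plus 3 SD, cut at about 22% in these data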;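 further: 0% = DMSO only wells and the 100% control is not disclosed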
Starred values were filed as active, the others as inactive; ? = inconclusive; / = no result given; ! = a repeat was not active. Only some compounds are listed: those with a hit (about 3% of all), similar ones and a draw of the others.

SMILES	MITF TRPM1 inh	Shn3 inh set2	PAX8 inh HTS	EWS-Fli block	Peg3 promoter	ABHD5 PLIN5 PPI
COc1cccc(S(=O)(=O)N2CCC3(CC2)CN(C(=O)Nc2cccc(F)c2)[C@@H](CO)c2[nH]c4cc(OC)ccc4c23)c1	/	/	/	23	/	/
CCNC(=O)C[C@@H]1CC[C@@H]2[C@H](COc3ccc(NC(=O)c4ccc(F)cc4)cc3C(=O)N2C)O1	/	/	6	2	/	/
O=C(N/N=C/c1ccsc1)c1cc(-c2cccs2)nc2ccccc12	10	6	133*	14	17	-3
Fc1cccc(Cl)c1/C=C/c1cnc2ccccc2n1	3	11	-5	82*	-97	20
COCCCNCCCOc1ccc(Cl)cc1Br	6	1	-6	/	1	10
OCc1cn(-c2ccccc2)nc1-c1ccc(-c2nn(-c3ccccc3)cc2CO)cc1	9	7	/	/	19	-13
CS(=O)(=O)N1[C@@H]2c3ccc(-c4ccc(F)cc4)c(=O)n3C[C@@H]2[C@@H](CO)[C@@H]1C(=O)O	/	/	-7	-7	/	/
COc1ccccc1Cc1c(-c2ccco2)nc2ccc(Cl)cn12	/	48	23	4	-40	27*
Cc1nn(-c2ccccc2)c(N2CCCC2)c1/C=N/NC(=O)c1cc(-c2ccccc2)nc2ccccc12	8	-14	16	7	55*	-5
COc1cccc(CNCc2cc(OC)cc(OC)c2)c1	2	-8	9	2	5	3
C[C@H]1CCCCO[C@@H](CN(C)Cc2ccc(C(F)(F)F)cc2)[C@@H](C)CN([C@@H](C)CO)C(=O)c2cc(NC(=O)Nc3ccc(C(F)(F)F)cc3)ccc2O1	/	/	-29	5	/	/
Cc1ccc(S(=O)(=O)Nc2nc3ccccc3nc2NCc2ccco2)cc1	6	-153	/	/	-273	25*
C[C@H]1CCCCO[C@H](CN(C)S(=O)(=O)c2ccc(Cl)cc2)[C@@H](C)CN([C@@H](C)CO)C(=O)c2cc(NC(=O)CCC(F)(F)F)ccc2O1	/	/	48	1	/	/
Cc1ccc(C(C(=O)NCc2ccccc2)N(Cc2ccco2)C(=O)c2snc(C(N)=O)c2N)o1 (stereo not drawn)	5	8	22	16	52*	-6
Cc1ccc(S(=O)(=O)N2C[C@@H](O)COC[C@H]3O[C@H](CC(=O)N[C@@H]4CCN(Cc5ccccc5)C4)CC[C@@H]32)cc1	/	/	4	-1	/	/
COc1ccc(S(=O)(=O)Nc2ccc3c(c2)CC(=O)N([C@H](C)CO)C[C@H](C)[C@@H](CN(C)Cc2ccc(C(F)(F)F)cc2)O3)cc1	/	/	113*	19	/	/
C[C@@H]1CN([C@H](C)CO)C(=O)Cc2cc(NC(=O)Nc3ccc4c(c3)OCO4)ccc2O[C@@H]1CN(C)S(=O)(=O)c1ccccc1	/	/	/	-5	/	/
C[C@@H]1CN([C@H](C)CO)C(=O)c2cc(NC(=O)Nc3ccc4c(c3)OCO4)ccc2O[C@H]1CN(C)C(=O)Nc1ccc(C(F)(F)F)cc1	/	/	65*	-42	/	/
O=C1C=C(Nc2cccnc2)c2ccccc2C1=O	101*	11	29	-1	25	-29
COc1ccc(C(=O)Nc2ccc(CN3C(=O)[C@]4(O[C@H](CC(=O)N5Cc6ccccc6C[C@H]5CO)[C@@H]([Si](C)(C)c5ccc(OC)cc5)[C@@H]4C)c4ccccc43)cc2)cc1	/	/	92*	-2	/	/
C[C@@H]1CCCCO[C@@H](CN(C)Cc2ccc(C(F)(F)F)cc2)[C@@H](C)CN([C@@H](C)CO)C(=O)c2cc(NC(=O)Nc3ccccc3)ccc2O1	/	/	58	1	/	/
O=C(Nc1ccccc1)N[C@@H]1CC[C@@H](CCn2cc(-c3ccccc3F)nn2)O[C@@H]1CO	/	/	/	3	/	/
C[C@H](CO)N1C[C@H](C)[C@H](CN(C)CC2CC2)OCCCC[C@H](C)Oc2ccc(NC(=O)Nc3ccc(C(F)(F)F)cc3)cc2C1=O	/	/	73*	5	/	/
CC(C)C#Cc1ccc([C@H]2[C@@H](C#N)N(C(=O)c3ccccn3)[C@@H]2CO)cc1	/	/	8	-3	/	/
O=C(CCl)Nc1c(C(=O)Nc2ccc3c(c2)OCCO3)oc2ccccc12	-14	95*	/	2	98*	-3
SMILES	MITF TRPM1 inh	Shn3 inh set2	PAX8 inh HTS	EWS-Fli block	Peg3 promoter	ABHD5 PLIN5 PPI
OC(c1cc(-c2ccc(Cl)cc2)nc2ccccc12)C1CCCCN1 (stereo not drawn)	-7	10	12	50	109*	8
CC(C(=O)O)c1ccc(N2Cc3ccccc3C2=O)cc1 (stereo not drawn)	12	-31	42	51*	-83	1
CCCC[C@H](CN[C@@H](CNC)[C@H](C)CC)NCCC12CCC(CC1)C2	94*	?	27	57*	102*	-1
C=CCC[C@H](Cc1ccc(F)cc1)C(=O)OC[C@H](Cc1c[nH]c2ccccc12)NC(=O)[C@@H](CC=C)CC(=O)N(CCO)Cc1ccccc1	20	53	29	5	54*	0
O=C(C[n+]1cc(-c2ccc(Cl)cc2)n2c1CCC2)Nc1nc(-c2ccccc2)cs1	10	-12	-4	-8	6	2
O=C(Nc1cccc(F)c1)N1CCCCN2[C@H](C1)[C@H](c1ccc(C#Cc3ccccc3)cc1)[C@@H]2CO	/	/	3	7	/	/
CO[C@@H]1CN(C)C(=O)c2cc(NS(C)(=O)=O)ccc2OC[C@@H](C)N(C)C[C@H]1C	/	/	-17	5	/	/
C[C@H](CO)N1C[C@H](C)[C@H](CN(C)S(=O)(=O)c2cccc(F)c2)OCc2ccccc2-c2c(n(C)c3ccccc23)C1=O	/	6	104*	11	28	5
COc1ccc(C)cc1Nc1c2c(nc3ccccc13)CCC2	6	79	47	53*	-3	1
COc1cccc(NC(=O)c2cc3ccccc3oc2=O)c1	5	10	-108	33	-71	-2
CC(C)(C)c1ccc(-c2noc(CCC(=O)NCc3ccco3)n2)cc1	83*	19	49	35	-189	-10
O=C(Nc1cccc(Cl)c1)c1nc[nH]c1C(=O)NCCCNC(=O)c1[nH]cnc1C(=O)Nc1cccc(Cl)c1	-11	9	5	-1	57*	6
COc1c(CC=C(C)C)cc(C2CC(=O)c3c(O)cc(O)cc3O2)cc1CC=C(C)C (stereo not drawn)	-4	90*	/	-1	-15	-27
Cc1cccc(S(=O)(=O)N2[C@@H]3CNC[C@H]2C3c2ccc(-c3ccccc3C)cc2)c1 (stereo partly drawn)	/	/	11	59*!	/	/
O=C(Nc1ccc(F)cc1)N1C[C@H]2[C@@H](c3ccccc31)[C@@H](CO)N2C(=O)Cc1ccccn1	/	/	7	-17	/	/
Oc1c(Cl)cc(CN2CCCCC2)c2cccnc12	64*	84	/	/	46	3
C[C@H]1CN([C@@H](C)CO)C(=O)c2cc(C#CC(C)(C)O)cnc2O[C@@H]1CN(C)C(=O)CC1CC1	/	/	/	-3	/	/
CCCC#Cc1cnc2c(c1)C(=O)N([C@H](C)CO)C[C@H](C)[C@H](CN(C)Cc1ccncc1)O2	/	/	-14	-9	/	/
